PubChem BioAssay (NCATS)
Results filed as inconclusive are left out. Active and inactive are the calls of the source. The call rests on the fitted dose curve; in most records, active means well fitted inhibition curve with a large enough effect; inconclusive means small, poorly fitted or top-dose-only effect; inactive means flat fitted curve, though single readings scatter.

Assays:
[1] = Drug repurposing screens with cells derived from glioblastoma tumor samples (AID 1345199); settings: GBM patient neurospheres viability, ATP luminescence, 48 h; further: nearly all actives have a fitted effect of over 40% in size
Outline: (§1)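 Four patient lines of CD133+ GBM neurospheres were screened at several concentrations; hits were retested in those lines plus three slower-growing GBM lines, using 48-hour treatment and ATP-based viability.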

astro = control astrocytes; assay: as above; settings: viability, ATP luminescence, 48 h; series mostly up to 45.9 µM
Outline: as §1

[2] = at 20 µM (top of the series), tumour line C
[3] = at 21.2 µM (top of the series), tumour line B
[4] = at 21.2 µM (top of the series), tumour line D
[5] = at 21.3 µM (top of the series), tumour line A
[6] = at 45.9 µM (top of the series), tumour line B
[7] = at 45.9 µM (top of the series), tumour line D
[8] = at 46 µM (top of the series), tumour line A
[9] = at 46.1 µM (top of the series), tumour line C

Measured: activity, negative = cell killing
On the % scale 0 is the no-effect control and ±100 the full control effect.

CN/C(=C\[N+](=O)[O-])NCCSCc1csc(CN(C)C)n1
inactive: [1]; [2] -1.68% | [1]; [3] 0.685% | [1]; [4] -13.3% | [1]; [5] -19.6% | astro

Cn1c([N+](=O)[O-])cnc1COC(N)=O
inactive: [1]; [6] -9.55% | [1]; [7] -8.48% | [1]; [8] -18.6% | [1]; [9] -20.8% | astro

C[C@@H]1CCC[C@H](C)N1
inactive: [1]; [2] -13.9% | [1]; [3] -3.64% | [1]; [4] -2.57% | [1]; [5] -18% | astro

CNc1c2c(nn1C)CCCC2
inactive: [1]; [6] -7.34% | [1]; [7] -0.633% | [1]; [8] -5.91% | [1]; [9] -14.3% | astro

CCCCCOC(=O)Nc1nc(=O)n([C@@H]2O[C@H](C)[C@@H](O)[C@H]2O)cc1F
inactive: [1]; [6] 3.4% | [1]; [7] -3.99% | [1]; [8] -16.9% | [1]; [9] 7.27% | astro

CCCNC(C)C(=O)Nc1c(C)csc1C(=O)OC (stereo not given)
inactive: [1]; [2] 8.39% | [1]; [3] -2.83% | [1]; [4] -13.6% | [1]; [5] -41.7% | astro

CCOC(=O)[C@H](CCc1ccccc1)N[C@@H](C)C(=O)N1CCC[C@H]1C(=O)O
inactive: [1]; [6] -10.1% | [1]; [7] -16.5% | [1]; [8] -13.8% | [1]; [9] -21.6% | astro

NC(=O)NC1NC(=O)NC1=O (stereo not given)
inactive: [1]; [2] 1.99% | [1]; [3] 4.84% | [1]; [4] -17.3% | [1]; [5] -7.96% | astro

O=C(O)COC(=O)Cc1ccccc1Nc1c(Cl)cccc1Cl
inactive: [1]; [2] -2.19% | [1]; [3] -12.4% | [1]; [4] -4.64% | [1]; [5] -12.9% | astro
